Assay results reported in PubChem BioAssay (NCI).
About 79,000 compounds went through this panel and 15% of them were active in at least one assay; those are over-represented in the sample as a whole. Activity calls are given as the source filed them. Cut-off read from the data, not from the text of the source: active = growth inhibition above about 70%; inactive = the rest.

Key:
[1] = NCI Yeast Anticancer Drug Screen. Data for the rad52 strain (AID 147);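 note: 0% = growth of vehicle-treated control cultures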; conditions: S. cerevisiae rad52 mutant growth inhibition, active compounds read high
Outline: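 Genetically altered yeast (DNA damage repair defect) treated with compound; inhibition calculated relative to vehicle.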

[2] = NCI Yeast Anticancer Drug Screen. Data for the wt1 strain (AID 149);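 note: 0% = growth of vehicle-treated wt1 cultures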; conditions: S. cerevisiae wt1 strain (SPY 50644) growth inhibition, active compounds read high
Outline: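 Each compound is tested on wt1 yeast and the loss of growth versus vehicle gives the inhibition value.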

[3] = NCI Yeast Anticancer Drug Screen. Data for the rad50EPP+ strain (AID 151);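 note: 0% = growth of vehicle-treated control cultures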; conditions: S. cerevisiae rad50 mutant strain, active compounds read high
Outline: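 Strain rad50EPP+; compound exposure; % growth inhibition vs vehicle.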

[4] = NCI Yeast Anticancer Drug Screen. Data for the mgt1 strain (AID 153); conditions: S. cerevisiae mgt1 mutant growth inhibition, active compounds read high
Outline: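 Read-out: yeast growth inhibition vs vehicle control. Strain mgt1, drawn from a panel altered in DNA damage repair or cell cycle control.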

[5] = NCI Yeast Anticancer Drug Screen. Data for the rad50 strain (AID 155);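 note: 0% = growth of vehicle-only cultures of the same strain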; conditions: S. cerevisiae rad50 strain growth inhibition, active compounds read high
Outline: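 Vehicle-treated cultures provide the reference for the growth inhibition reported for compound-exposed, repair-deficient yeast.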

[6] = NCI Yeast Anticancer Drug Screen. Data for the mec2-1 strain (AID 157); conditions: S. cerevisiae mec2-1 strain, active compounds read high
Outline: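 Cells of the genetically defined mec2-1 yeast strain are incubated with test compound. Inhibition of growth is calculated against vehicle-treated controls.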

[7] = NCI Yeast Anticancer Drug Screen. Data for the rad14 strain (AID 159);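 note: 0% = growth of vehicle-treated control cultures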; conditions: S. cerevisiae rad14 strain growth inhibition, active compounds read high
Outline: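 Inhibition of growth is reported for a repair-deficient yeast mutant following compound treatment, calculated relative to cultures that received vehicle.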

[8] = NCI Yeast Anticancer Drug Screen. Data for the sgs1 mgt1 strain (AID 161);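 note: 0% = growth of cultures given vehicle only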; conditions: S. cerevisiae sgs1 mgt1 strain, active compounds read high
Outline: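 Test agents were incubated with a DNA-repair-mutant yeast strain. Growth was then read and compared against vehicle-treated controls.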

[9] = NCI Yeast Anticancer Drug Screen. Data for the CLN2oe strain (AID 163);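 note: 0% = growth of vehicle-only control cultures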; conditions: S. cerevisiae CLN2oe strain, active compounds read high
Outline: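 Strain altered in cell-cycle control, incubated with compound; growth compared to solvent-treated controls.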

[10] = NCI Yeast Anticancer Drug Screen. Data for the cln2 rad14 strain (AID 165);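 note: 0% = growth equal to vehicle treated cultures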; conditions: S. cerevisiae cln2 rad14 strain, active compounds read high
Outline: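 The screen exposed genetically defined yeast (cln2 rad14) to test compounds and scored growth inhibition relative to vehicle-treated controls.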

[11] = NCI Yeast Anticancer Drug Screen. Data for the bub3 strain (AID 167); conditions: S. cerevisiae bub3 mutant strain, active compounds read high
Outline: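 Mutant yeast screening strain plus compound; vehicle-treated cultures serve as the 0% inhibition reference.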

[12] = NCI Yeast Anticancer Drug Screen. Data for the wt2 strain (AID 169); conditions: S. cerevisiae wt2 strain growth inhibition, active compounds read high
Outline: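 Steps: yeast strain treated with compound; growth recorded; inhibition calculated relative to cultures given vehicle alone.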

[13] = NCI Yeast Anticancer Drug Screen. Data for the mlh1 strain (AID 171);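 note: 0% = growth of vehicle-treated control cultures of the same strain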; conditions: S. cerevisiae mlh1 strain growth inhibition, active compounds read high
Outline: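 Yeast screen: mutant strain plus compound, growth scored against vehicle control wells.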

[14] = NCI Yeast Anticancer Drug Screen. Data for the sgs1 strain (AID 173);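 note: 0% = growth of vehicle-only control cultures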; conditions: S. cerevisiae sgs1 mutant, active compounds read high
Outline: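 Inhibition of yeast growth served as the measure. The mutant strain was treated with each compound, and growth was normalised to cultures receiving vehicle alone.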

[15] = NCI Yeast Anticancer Drug Screen. Data for the mlh1 rad18 strain (AID 175); conditions: S. cerevisiae mlh1 rad18 strain growth inhibition, active compounds read high
Outline: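 Compound-treated yeast growth, normalised to vehicle controls. Strain bears defined DNA repair mutations.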

[16] = NCI Yeast Anticancer Drug Screen. Data for the rad18 strain (AID 177); conditions: S. cerevisiae rad18 mutant growth inhibition, active compounds read high
Outline: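 Inhibition values reflect reduced yeast growth compared with vehicle-treated controls, using a strain engineered with a DNA damage repair defect.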

[17] = at 5.0 µM (retest, dose inferred, filed as 0.5)
[18] = at 50.0 µM (retest, dose inferred, filed as 5.0)

Measured: growth inhibition

c1ccc2c(c1)sc1c3cnccc3ccc21
active: [1]; at 33.0 µM 84% | [1]; at 100.0 µM 86% | [3]; at 33.0 µM 73% | [5]; at 33.0 µM 74% | [5]; [18] 74% | [5]; at 50.0 µM 94.3% | [5]; at 100.0 µM 73%
inactive: [1]; at 1.2 µM 11% | [1]; at 3.7 µM 41% | [1]; at 11.0 µM 62% | [2]; at 1.2 µM -1% | [2]; at 3.7 µM 14% | [2]; at 11.0 µM 23% | [2]; at 33.0 µM 22% | [2]; at 100.0 µM 23% | [3]; at 1.2 µM 36% | [3]; at 3.7 µM 46% | [3]; at 11.0 µM 55% | [3]; at 100.0 µM 65% | [4]; at 1.2 µM 1% | [4]; at 3.7 µM -1% | [4]; at 11.0 µM 0% | [4]; at 33.0 µM -3% | [4]; at 100.0 µM 3% | [5]; at 1.2 µM 12% | [5]; at 3.7 µM 36% | [5]; [17] 35% | [5]; at 11.0 µM 64% | [6]; at 1.2 µM 4% | [6]; at 3.7 µM 2% | [6]; [17] -34% | [6]; at 11.0 µM 3% | [6]; at 33.0 µM 8% | [6]; [18] -20% | [6]; at 50.0 µM 47.4% | [6]; at 100.0 µM 12% | [7]; at 1.2 µM 4% | [7]; at 3.7 µM 15% | [7]; at 11.0 µM 37% | [7]; at 33.0 µM 32% | [7]; at 100.0 µM 29% | [8]; [17] -55% | [8]; [18] -34% | [8]; at 50.0 µM 23.6% | [9]; at 1.2 µM 4% | [9]; at 3.7 µM 8% | [9]; at 11.0 µM 1% | [9]; at 33.0 µM 5% | [9]; at 100.0 µM 8% | [10]; [17] -39% | [10]; [18] -26% | [10]; at 50.0 µM 33% | [11]; at 1.2 µM 13% | [11]; at 3.7 µM 15% | [11]; [17] -35% | [11]; at 11.0 µM 24% | [11]; at 33.0 µM 34% | [11]; [18] -8% | [11]; at 50.0 µM 44.9% | [11]; at 100.0 µM 39% | [12]; at 1.2 µM 8% | [12]; at 3.7 µM 14% | [12]; at 11.0 µM 25% | [12]; at 33.0 µM 36% | [12]; at 100.0 µM 32% | [13]; at 1.2 µM -9% | [13]; at 3.7 µM -1% | [13]; at 11.0 µM 2% | [13]; at 33.0 µM 10% | [13]; at 100.0 µM 9% | [14]; at 1.2 µM -8% | [14]; at 3.7 µM -10% | [14]; at 11.0 µM 3% | [14]; at 33.0 µM 9% | [14]; at 100.0 µM 8% | [15]; [17] -171% | [15]; [18] -49% | [15]; at 50.0 µM 45.5% | [16]; at 1.2 µM -8% | [16]; at 3.7 µM 1% | [16]; at 11.0 µM -1% | [16]; at 33.0 µM -2% | [16]; at 100.0 µM 13%

C[C](C)(C)[Ge]([O][Ge]([c]1ccccc1)[c]1ccccc1)([O][Ge]([c]1ccccc1)[c]1ccccc1)[C](C)(C)C
inactive: [1]; at 1.2 µM 1% | [1]; at 3.7 µM 15% | [1]; at 11.0 µM 53% | [2]; at 1.2 µM -3% | [2]; at 3.7 µM 5% | [2]; at 11.0 µM 42% | [2]; at 33.0 µM 68% | [3]; at 1.2 µM 0% | [3]; at 3.7 µM 5% | [3]; at 11.0 µM 5% | [3]; at 33.0 µM 1% | [3]; at 100.0 µM -3% | [4]; at 1.2 µM -2% | [4]; at 3.7 µM 3% | [4]; at 11.0 µM 44% | [4]; at 33.0 µM 67% | [4]; at 100.0 µM 62% | [5]; at 1.2 µM -1% | [5]; at 3.7 µM 6% | [5]; [17] 12% | [5]; at 11.0 µM 42% | [5]; at 33.0 µM 63% | [5]; [18] 63% | [6]; at 1.2 µM 4% | [6]; at 3.7 µM 21% | [6]; [17] 29% | [6]; at 11.0 µM 60% | [6]; at 50.0 µM 65.8% | [7]; at 1.2 µM -4% | [7]; at 3.7 µM 1% | [7]; at 11.0 µM 23% | [7]; at 33.0 µM 46% | [7]; at 100.0 µM 57% | [8]; [17] 19% | [8]; at 50.0 µM 61.6% | [9]; at 1.2 µM 4% | [9]; at 3.7 µM 18% | [9]; at 11.0 µM 55% | [10]; [17] 26% | [10]; at 50.0 µM 67.8% | [11]; at 1.2 µM -4% | [11]; at 3.7 µM 4% | [11]; [17] 9% | [11]; at 11.0 µM 53% | [12]; at 1.2 µM -1% | [12]; at 3.7 µM 10% | [12]; at 11.0 µM 46% | [12]; at 33.0 µM 64% | [12]; at 100.0 µM 64% | [13]; at 1.2 µM 0% | [13]; at 3.7 µM 9% | [13]; at 11.0 µM 49% | [13]; at 33.0 µM 66% | [13]; at 100.0 µM 68% | [14]; at 1.2 µM 8% | [14]; at 3.7 µM 27% | [15]; [17] 48% | [16]; at 1.2 µM 4% | [16]; at 3.7 µM 20% | [16]; at 11.0 µM 56%
active: [1]; at 33.0 µM 74% | [1]; at 100.0 µM 78% | [2]; at 100.0 µM 75% | [5]; at 50.0 µM 71.9% | [5]; at 100.0 µM 71% | [6]; at 33.0 µM 80% | [6]; [18] 75% | [6]; at 100.0 µM 79% | [8]; [18] 80% | [9]; at 33.0 µM 74% | [9]; at 100.0 µM 81% | [10]; [18] 82% | [11]; at 33.0 µM 77% | [11]; [18] 79% | [11]; at 50.0 µM 76.7% | [11]; at 100.0 µM 79% | [14]; at 11.0 µM 71% | [14]; at 33.0 µM 78% | [14]; at 100.0 µM 76% | [15]; [18] 90% | [15]; at 50.0 µM 75.9% | [16]; at 33.0 µM 73% | [16]; at 100.0 µM 74%

C(=Nc1ccc(-c2cc(-c3ccccc3)nc3ccc4ccccc4c23)cc1)c1ccccc1
inactive: [1]; at 1.2 µM 34% | [1]; at 3.7 µM 40% | [1]; at 11.0 µM 37% | [1]; at 33.0 µM 53% | [2]; at 1.2 µM 26% | [2]; at 3.7 µM 24% | [2]; at 11.0 µM 9% | [2]; at 33.0 µM 31% | [2]; at 100.0 µM 57% | [3]; at 1.2 µM 16% | [3]; at 3.7 µM 7% | [3]; at 11.0 µM 15% | [3]; at 33.0 µM 10% | [3]; at 100.0 µM 6% | [4]; at 1.2 µM 21% | [4]; at 3.7 µM 11% | [4]; at 11.0 µM 12% | [4]; at 33.0 µM 10% | [4]; at 100.0 µM 47% | [5]; at 1.2 µM 23% | [5]; at 3.7 µM 24% | [5]; [17] 20% | [5]; at 11.0 µM 42% | [5]; at 33.0 µM 52% | [5]; [18] 54% | [5]; at 50.0 µM 50.2% | [5]; at 100.0 µM 68% | [6]; at 1.2 µM 11% | [6]; at 3.7 µM 5%
active: [1]; at 100.0 µM 76%
